Results on 39 molecules are retold here after PubChem BioAssay (NCATS).

Records with an inconclusive call do not appear. A call without a number means that no potency is given here. The source made the active and inactive calls. The call rests on the fitted dose curve; in most records, active means well fitted inhibition curve with a large enough effect; inconclusive means small, poorly fitted or top-dose-only effect; inactive means flat fitted curve, though single readings scatter.

Calcium and integrin-binding protein 1 (Homo sapiens), sequence (Q99828 whole entry, looked up): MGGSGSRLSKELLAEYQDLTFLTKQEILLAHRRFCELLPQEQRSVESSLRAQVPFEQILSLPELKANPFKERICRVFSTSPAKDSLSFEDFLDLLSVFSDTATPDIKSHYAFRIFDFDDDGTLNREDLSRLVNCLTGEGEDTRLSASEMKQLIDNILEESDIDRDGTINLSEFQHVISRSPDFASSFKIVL

This assay has as its target Calcium and integrin-binding protein 1 (Homo sapiens) (UniProt Q99828). As to the kind of experiment: Primary qHTS for Identification of Calcium Integrin Binding Protein 1 (CIB1) Competitor (AID 1508620).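 Further: GST tagged CIB1 binding a fluorescein labelled alphaIIb integrin peptide tracer; top concentration of the series differs between compounds.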 The note with it: CIB1-GST / FITC-alphaIIb peptide fluorescence polarization; series mostly up to 57.7 µM. In a few lines: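 Fluorescence polarization competition: CIB1-GST (1 uM final) preincubated with compound 15 min at room temperature, then FITC-labeled alphaIIb peptide (100 nM final) added for another 15 min. Polarization read at Ex 480/Em 540.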
A general note: In qHTS, concentration-response curves come from the screen itself.
Regarding `Nc1nonc1C(=Nc1ccc(F)c(Cl)c1)NO`, the Potency result was “inactive”.
In the case of `CC1CC(O)CC(C)(C)C1(O)CCO` (centres undefined) it was “inactive”.
The result for `COC(=O)c1ccc(O[C@@H]2O[C@H](CO)[C@@H](O)[C@H](O)[C@H]2O)c(OC)c1` reads “inactive”; that for `O=C(COc1ccc(Cl)cc1)NC1CCC(NC(=O)COc2ccc(Cl)cc2)CC1` (centres undefined), “inactive”.
In the case of `COc1cc(/C=C/c2cc(O)cc(O[C@@H]3O[C@H](CO)[C@@H](O)[C@H](O)[C@H]3O)c2)ccc1O` it was “inactive”.
With `O=C1C[C@@H](c2ccc(O)cc2)Oc2cc(O)ccc21`, the Potency entry is “inactive”.
The result for `CC1(O)CCC2C(C(=O)O)=COC(OC3OC(CO)C(O)C(O)C3OC(=O)/C=C/c3ccc(O)cc3)C21` (centres undefined) reads “inactive”; that for `CC(C)C(=O)O[C@@H]1[C@@H](O)[C@@H](O[C@H]2O[C@H](CO)[C@@H](O)[C@H](O)[C@H]2O)O[C@H](CO)[C@H]1O`, “inactive”.
The result for `CC1(C)CCCC2(C)C(CO)C3CCC2C31` (centres undefined) reads “inactive”; that for `CC1(C)CC2C(C1)C1(C)CCC13OC3(CO)C2O` (centres undefined), “inactive”; that for `COc1cc2c(Nc3ccc(Cl)c(Cl)c3F)ncnc2cc1OCC1C[C@@H]2CN(C)C[C@@H]2C1` (some centres undefined), “inactive”.
The result for `CC(=O)OC1C=C(C(=O)O)C2(CO)CCC(C)C(C)(CCc3ccoc3)C2C1` (centres undefined) reads “inactive”.
As for `Cc1cc(Nc2ncc(Cl)c(Nc3ccccc3S(=O)(=O)C(C)C)n2)c(OC(C)C)cc1C1CCNCC1`, the Potency entry is “inactive”.
In the case of `COc1cc(/C=C/C(=O)O[C@H]2[C@H](O)[C@@H](CO)O[C@@]2(CO)O[C@H]2O[C@H](COC(=O)c3ccc(O)cc3)[C@@H](O)[C@H](O)[C@H]2O)cc(OC)c1OC` it was “inactive”; in that of `CC(=O)N(O)CCCCCN1C(=O)CCC1=O`, “inactive”.
As to `CC12CC34C=CC(=O)C(C)(CCC(=O)O)C3C(CC1C4)O2` (centres undefined), the Potency result was “inactive”.
In the case of `C[C@@H]1CCC2C(C)(C)[C@H](O)CC[C@]2(C)[C@@]12Cc1c(O)cc3c(c1O2)CN(CCO)C3=O` (some centres undefined) it was “inactive”; in that of `COC(=O)CC1(O)C(=O)Nc2ccccc21` (centres undefined), “inactive”; in that of `CC1C/C=C/C=C\CCCCC(O)C/C=C/C(=O)O1` (centres undefined), “inactive”.
The result for `C=CCc1ccc(O[C@@H]2O[C@H](CO[C@@H]3O[C@@H](C)[C@H](O)[C@@H](O)[C@H]3O)[C@@H](O)[C@H](O)[C@H]2O)cc1` reads “inactive”; that for `Cc1cc(N2CCCCC2)nc2ccccc12`, “inactive”.
The result for `O=S(=O)(NC1CCNCC1)c1cc(S(=O)(=O)c2ccccc2)ccc1C(F)(F)F` reads “inactive”.
As for `CC1CCC2C(C(=O)O)=CC3C(O)C(C)(C)CC123` (centres undefined), the Potency result was “inactive”.
The result for `Cc1c(-c2ccnn2C)cc(C(=O)NCc2ccc(S(C)(=O)=O)cn2)c(=O)n1-c1cccc(C(F)(F)F)c1` reads “inactive”; that for `COc1cc(/C=C/CO)ccc1O[C@@H]1O[C@H](CO)[C@@H](O)[C@H](O)[C@H]1O`, “inactive”.
In the case of `C=CC1C(O[C@@H]2O[C@H](CO)[C@@H](O)[C@H](O)[C@H]2O)OC=C(C(=O)OC)C1Cc1nccc2c1[nH]c1ccccc12` (some centres undefined), the Potency result is “inactive”.
The result for `COc1cc([C@H]2OC[C@@H]3[C@@H](c4ccc(O[C@@H]5O[C@H](CO)[C@@H](O)[C@H](O)[C@H]5O)c(OC)c4)OC[C@]23O)ccc1O` reads “inactive”.
The result for `CC1=CC(=O)CC(C)(C)C1(O)CCC(C)O` (centres undefined) reads “inactive”; that for `CC(C)c1cc2c(c(O)c1O[C@@H]1O[C@H](CO)[C@@H](O)[C@H](O)[C@H]1O)CC1(O)CCC(O)C(C)(C)C1CC2` (some centres undefined), “inactive”.
In the case of `Clc1ccc(CN[C@H]2CCN(c3ncc(Br)cn3)C2)c(Cl)c1` it was “inactive”; in that of `CC1CCC2(NC1)OC1C(=O)C3C4CCC5CC(O[C@@H]6O[C@H](CO)[C@@H](O)[C@H](O)[C@H]6O[C@@H]6O[C@@H](C)[C@H](O)[C@@H](O)[C@H]6O)CCC5(C)C4CCC3(C)C1C2C` (some centres undefined), “inactive”; in that of `CNC(=O)Nc1ccc(OC)c(NC(=O)NC(=O)c2cc(F)c(F)cc2Cl)c1`, “inactive”.
In the case of `COC(=O)CC[C@@H](C)[C@H]1CC[C@H]2[C@@H]3CC(=O)[C@H]4C[C@H](OC(C)=O)CC[C@]4(C)[C@H]3CC[C@]12C`, the Potency entry was “inactive”.
As for `C=CC(C)(C)C1(CC2NC(=O)C3CCCN3C2=O)C(=O)Nc2cc3c(cc21)C=CC(C)(C)O3` (centres undefined), the Potency entry is “inactive”.
The result for `COc1cc(/C=C/C(=O)OC2CC(OC(C)=O)C(OC(C)=O)C3C2CCC2C(=O)OC(c4ccoc4)CC23C)ccc1O[C@@H]1O[C@H](CO)[C@@H](O)[C@H](O)[C@H]1O` (some centres undefined) reads “inactive”; that for `CNC(=O)c1ccc(Nc2ncc(C(F)(F)F)c(NCc3nccnc3N(C)S(C)(=O)=O)n2)cc1`, “inactive”; that for `C=C1CCC2[C@@](C)(C=O)CCC[C@]2(C)[C@H]1CC/C(C)=C/CO` (some centres undefined), “inactive”.
On to `CC(=O)c1c(C)cc(O[C@@H]2O[C@H](CO)[C@@H](O)[C@H](O)[C@H]2O)cc1O`, for which the Potency result is “inactive”.
The result for `CON(C)C(=O)N1N=C(c2cc(F)ccc2F)S[C@@]1(CCCN)c1ccccc1` reads “inactive”.
